Structures are written as SMILES. Compounds without any hit were thinned out: in the full panel of roughly 83,000, 20% have a hit.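 How to read the values: 0–100, growth inhibition (40 = 60% inhibited); 0, no net growth; -100 to 0, cell death (-40 = 40% of starting cells died; -100 = all dead).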 Values without a mark were called inactive. Activity calls are given as the source filed them. Rule for the calls: active = growth percent below 10; inactive = the rest.

What all share (assay): NCI-60 one-dose screen, 48 h (100 = growth as untreated, 0 = no growth, -100 = all killed)
Details in all cases: 10 µM unless noted

The subject of experiment [1] is NCI-H23 lung.
In experiment [2] the test system is NCI-H226 lung.
Experiment [3] relates to NCI-H322M lung.
The test system of experiment [4] is HOP-62 NSCLC.
Experiment [5] concerns NCI-H460 lung.
Experiment [6] has as its system HOP-92 NSCLC.
The subject of experiment [7] is NCI-H522 lung.
The test system of experiment [8] is A549/ATCC NSCLC.
Experiment [9] concerns 786-0 renal.
The test system of experiment [10] is DU-145 prostate.
For experiment [11], the system named is K-562 leukemia.
Experiment [12] concerns MALME-3M melanoma.
Experiment [13] deals with MDA-MB-231 breast.
Experiment [14] concerns RXF 393 renal.
The subject of experiment [15] is SF-268 CNS.
Experiment [16] relates to SF-295 CNS.
Experiment [17] has as its system SF-539 CNS.
The subject of experiment [18] is UACC-257 melanoma.
For experiment [19], the system named is M14 melanoma.

Consider `COc1ccc(NC(=O)Nc2ccccc2CNc2nc(Nc3ccc(OCCN4CCCC4)cc3)ncc2Cl)cc1`, for which the growth in experiment [1] is 43.1%; in experiment [2], 76.1%; in experiment [3], 36.5%; in [4], 6.02% (active); in [5], -70.9% (active); in experiment [6] it was 4.83% (active). The growth in [7] is -3.26% (active); in experiment [8] it was 18.4%; in experiment [9] it was -84% (active); in experiment [10], 18%; in experiment [11] it was 0.588% (active); in [12], -63.7% (active). The growth in experiment [13] is -59.1% (active); in experiment [14], -75.6% (active); in experiment [15], 35.8%; in experiment [16], 11.1%; in [17], -84.2% (active); in [18] it was -46.8% (active). Besides, the growth in experiment [19] was -75.6% (active).
Take `CC(=O)c1c(C)nc(SCC(=O)Nc2ccc(Cl)cc2)n1-c1ccc(Cl)cc1`: the growth was 96.5% in [1]; 96% in [2]; 94.9% in experiment [3]; 99% in [4]; 86.7% in experiment [5]; 110% in experiment [6]. Also, the growth in [7] is 72.3%; in experiment [8], 86.7%; in [9] it was 102%; in [10] it was 106%; in experiment [11], 83%; in experiment [12], 90.8%. In addition, the growth in experiment [13] was 82%; in experiment [14] it was 67.3%; in experiment [15], 92.5%; in [16], 91.3%; in experiment [17], 95.8%; in experiment [18], 94.5%. Also, in [19], the growth was 98.4%.
In the case of `COc1ccc(Oc2nc(Nc3ccc(N4CCOCC4)cc3)ncc2NC(=O)c2cc(OC)cc(OC)c2)cc1`, the growth in experiment [1] was 101%; in experiment [2], 71.2%; in experiment [3], 96.7%; in experiment [4], 97%; in experiment [5], 95.5%; in [6] it was 70.7%. Besides, the growth in experiment [7] is 58.2%; in [8], 82.4%; in experiment [9], 66.5%; in [10], 98.7%; in experiment [11] it was 58.3%; in experiment [12] it was 108%. Besides, the growth in experiment [13] was 85.2%; in [14], 52.3%; in experiment [15], 90%; in experiment [16], 94%; in experiment [17], 87.2%; in experiment [18] it was 99%. For the same molecule, the growth in experiment [19] was 91.4%.
`CN1CCN(C(=O)OCc2nc3c(N4CCOCC4)nc(Cl)nc3n2C)CC1`: the growth was -1.07% (active) in [1]; -60.8% (active) in experiment [2]; 53.7% in experiment [3]; 47.3% in experiment [4]; 6.7% (active) in experiment [5]; -32% (active) in experiment [6]. Moreover, the growth was -38.8% (active) in experiment [7]; 25.1% in [8]; -95.5% (active) in experiment [9]; 1.69% (active) in [10]; -11% (active) in [11]; -65.3% (active) in experiment [12]. Moreover, the growth in experiment [13] was -77.5% (active); in experiment [14], -94.9% (active); in experiment [15] it was 1.11% (active); in experiment [16] it was 73.4%; in experiment [17], -99% (active); in experiment [18] it was -64.7% (active). In experiment [19], the growth is -77.4% (active).
Turning to `COc1ccccc1/C=C1\COc2ccc(O)cc2C1=O`, the growth is 101% in [1]; 102% in experiment [2]; 104% in [3]; 101% in experiment [4]; 93.3% in experiment [5]; 103% in [6]. Moreover, the growth in experiment [7] is 24.6%; in experiment [8] it was 84.6%; in experiment [9], 97.2%; in experiment [10] it was 96.4%; in [11] it was 6.88% (active); in experiment [12] it was 79.9%. The growth was 121% in experiment [13]; 92.1% in experiment [14]; 83.9% in experiment [15]; 104% in [16]; 92.5% in [17]; 95.2% in experiment [18]. Also, in [19], the growth was 77.8%.
On to `O=C(CCCOc1ccc(Br)cc1)Nc1ncc(Cc2ccc(F)cc2)s1`, for which the growth in experiment [1] is 86.5%; in [2] it was 88.8%; in [3] it was 78.5%; in experiment [4], 75.3%; in experiment [5] it was 90.4%; in experiment [6] it was 58%. Besides, the growth in experiment [7] was 75.1%; in [8], 84.8%; in experiment [9], 86.3%; in [10] it was 79.8%; in experiment [11], 37.1%; in [12], 73.1%. Besides, the growth was 79.5% in [13]; 69.2% in experiment [14]; 73% in [15]; 68.9% in experiment [16]; 68.3% in experiment [17]; 93.4% in [18]. In addition, the growth in experiment [19] was 51%.
With `Cc1ccc(-c2nc(C#N)c(S(=O)(=O)N(C)C)o2)cc1`, the growth in [1] was 89.2%; in experiment [2] it was 103%; in [3], 91.1%; in experiment [4] it was 96.7%; in experiment [5], 110%; in experiment [6] it was 103%. Besides, the growth was -0.0776% (active) in experiment [7]; 102% in experiment [8]; 96.4% in experiment [9]; 103% in [10]; 12.3% in experiment [11]; 52.6% in [12]. In addition, the growth is 88.1% in experiment [13]; 105% in [14]; 104% in experiment [15]; 100% in [16]; 102% in experiment [17]; 94.8% in experiment [18]. Besides, the growth in experiment [19] was 64.3%.
Consider `OB(O)c1ccsc1-c1nc2ccc3[nH]ncc3c2c2c1CCCC2`, for which the growth is 51.6% in experiment [1]; 72% in experiment [2]; 49.9% in experiment [3]; 52.2% in [4]; 38.9% in experiment [5]; 65.3% in [6]. Also, the growth in experiment [7] is 32.2%; in experiment [8], 46.7%; in experiment [9], 48.6%; in experiment [10], 47.3%; in [11], 55.9%; in experiment [12] it was 77.9%. In addition, the growth is 70.3% in experiment [13]; 19.2% in [14]; 58.9% in experiment [15]; 69.6% in experiment [16]; 45.2% in experiment [17]; 85.5% in experiment [18]. Moreover, the growth in experiment [19] was 41.4%.

For the origin of these results see PubChem BioAssay (NCI).
